Screening data as filed in PubChem.
S-ASM inh = inhibitors of human secretory acid sphingomyelinase | Potency, µM (top dose mostly 57.5 µM), hits mostly inhibitors | hit rate 0.006% among 340,000 | AID 504937 | placental ASM, HMU-PC fluorogenic substrate, 60 min
Target sequence (P17405 47-631 limits assumed): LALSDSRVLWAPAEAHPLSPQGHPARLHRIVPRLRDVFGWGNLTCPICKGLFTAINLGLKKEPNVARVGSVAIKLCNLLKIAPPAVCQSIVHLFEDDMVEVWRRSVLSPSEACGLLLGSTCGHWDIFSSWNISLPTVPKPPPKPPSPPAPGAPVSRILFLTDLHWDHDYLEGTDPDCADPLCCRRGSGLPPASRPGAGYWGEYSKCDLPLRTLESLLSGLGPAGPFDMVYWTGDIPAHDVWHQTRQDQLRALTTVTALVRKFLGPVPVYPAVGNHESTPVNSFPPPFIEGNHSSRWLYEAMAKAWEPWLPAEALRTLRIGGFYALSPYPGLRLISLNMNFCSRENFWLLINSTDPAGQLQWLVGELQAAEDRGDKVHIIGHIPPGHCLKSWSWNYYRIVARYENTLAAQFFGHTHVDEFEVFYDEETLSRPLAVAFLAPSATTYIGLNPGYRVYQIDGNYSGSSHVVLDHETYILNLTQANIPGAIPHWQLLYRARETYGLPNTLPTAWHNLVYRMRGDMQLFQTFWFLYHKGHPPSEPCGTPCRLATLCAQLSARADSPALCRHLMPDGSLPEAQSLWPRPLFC
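qHTS format. ASM enzyme prepared from human placenta hydrolyses the fluorogenic substrate HMU-PC0 (9 uM final) over 60 min at 37 °C after a 10 min compound preincubation.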
IL-1B inflam inh = inflammasome signaling inhibition, IL-1 beta readout | THP-1 LPS/ATP IL-1B secretion, AlphaLISA, 16 h; active compounds read low | activity change, % at 57.5 µM | hit rate 4.7% among 360,000 | AID 743279; in the data active = activity change below about -50%; inconclusive = mostly about -30% to -49%
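THP-1 cells pretreated 1 hr with compounds (up to 57.5 uM final), then stimulated with LPS (250 ng/mL final) plus ATP (1.25 mM final); secreted IL-1B measured by AlphaLISA after 16 hr, decreased signal indicating inhibition.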
TGFb SMAD3 inh = inhibitors of TGF-b signaling; HepG2 CAGA-GFP TGF-b/SMAD3 reporter, GFP fluorescence, 18 h; TGF-beta stimulated, 500 pg/mL final; Potency, µM (highest dose often 46.1 µM), most hits filed as inhibitors; hit rate 1.2% among 410,000; AID 588855; also: nearly all actives have a fitted effect of over 65% in size
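HEPG2 CAGA-GFP reporter cells (1000/well, DMEM with 1% FBS) received compounds, then recombinant TGF-beta at 500 pg/mL final for 18 hours at 37 degrees C. Per-cell GFP summed per well was normalised to unstimulated and stimulated DMSO controls before curve fitting.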
TDP1 cell CPT = DT40-hTDP1 cell growth loss with CPT | chicken DT40 Tdp1-/-;hTDP1 cells + 20 nM CPT, ATP luminescence, 48 h | Potency, µM (titrated, usually from 46.2 µM), usual class: inhibitors | hit rate 12% among 420,000; also: nearly all actives have a fitted effect of over 55% in size
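Chicken DT40 Tdp1-/- cells stably complemented with human TDP1 were seeded at 400 cells/well in medium containing 20 nM camptothecin, exposed to pin-transferred compounds, and grown at 37 °C for at least 48 hr. Viability was read as ATP luminescence.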
TDP1 cell noCPT = qHTS for Inhibitors of human tyrosyl-DNA phosphodiesterase 1 (TDP1): qHTS in cells in absence of CPT; DT40 Tdp1-/- hTDP1 cells, no CPT, ATP luminescence, 48 h; Potency, µM (titrated, usually from 46.2 µM), usual class: inhibitors; hit rate 15% among 420,000; AID 686978, 2013; also: nearly all actives have a fitted effect of over 55% in size
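Compound effects on proliferation are scored in DT40 Tdp1-/-;hTDP1 cells in the absence of CPT. ATP levels (CellTiter-Glo luminescence) are recorded after a ≥48 hr, 37 °C incubation.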
HepG2 tox = HepG2 cytotoxicity, counter-screen for TGF-b inhibitors; HepG2 CAGA-GFP viability, ATP luminescence, 18 h; Potency, µM (highest dose often 46.1 µM), usual class: cytotoxic; hit rate 0.76% among 410,000; AID 588856
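HepG2 CAGA-GFP cells (1000/well, DMEM with 1% FBS) received compound, then TGF-beta at 500 pg/mL final, and were incubated 18 hours at 37 degrees C. Viability was read by CellTiter-Glo luminescence. Media-only wells were set as complete cell-killing and DMSO as no toxicity.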
Each line names hits and unclear results; the compound was inactive in the other large screens. A selection: hits, their analogues and other compounds. The true share with any hit is near 19%. Unless noted, calls follow the shape of the dose curve; as a rule, active = well fitted curve in the direction sought with a large enough effect; inconclusive = small, poorly fitted or top-dose-only effect, or another doubt; inactive = no such curve, though single readings can be large; an effect the other way counts as inactive or inconclusive.

Cc1ccc(C(=O)c2oc3ccc(Cl)cc3c2NC(=O)CN2CCN(C)CC2)cc1	IL-1B inflam inh -57, TGFb SMAD3 inh inconclusive, TDP1 cell CPT inconclusive, TDP1 cell noCPT 21µM
Cc1cccc(CN2C(=O)c3ccccc3S(=O)(=O)c3ccc(C(=O)NC4CCCCC4)cc32)c1	none (no result: S-ASM inh, IL-1B inflam inh)
COc1ccc(S(=O)(=O)N2CC3CCCN3c3cc(C(F)(F)F)ccc32)cc1 (stereo not drawn)	TDP1 cell CPT 20.6µM, TDP1 cell noCPT inconclusive
CCN(CC)c1ccc(NC(=O)c2ccccc2F)cc1	TDP1 cell CPT inconclusive, TDP1 cell noCPT 23.1µM
COc1ccc(-c2ccc3c(c2)c(-c2cccs2)c(-c2cc(OC)cc(OC)c2)n3C)cc1	TDP1 cell CPT inconclusive, TDP1 cell noCPT 23.1µM
CCc1ccc(Nc2n[n+](-c3ccccc3)c(-c3ccc(SC)cc3)s2)cc1	TGFb SMAD3 inh inconclusive, TDP1 cell CPT 6.5µM, TDP1 cell noCPT 6.5µM
CCOC(=O)c1c(NC(=O)CSc2nc(-c3ccc(OC)cc3)cc(C(F)(F)F)n2)sc(C)c1C	TDP1 cell CPT inconclusive, TDP1 cell noCPT inconclusive (no result: S-ASM inh, IL-1B inflam inh)
CCn1c(=O)cc(SCC(=O)N2CCN(C3CCCCC3)CC2)c2ccccc21	IL-1B inflam inh inconclusive
COc1ccc(-c2cn[nH]c2-c2ccc(O)cc2O)cc1OC	TDP1 cell noCPT inconclusive
CCn1c(=O)c2c(n3cnnc13)-c1ccccc1CC21CCCCC1	TDP1 cell CPT 13µM, TDP1 cell noCPT inconclusive
CCc1ccc(C2=C(C)C(N3CCC(C(=O)NCCc4ccco4)CC3)=NS2(=O)=O)cc1	TDP1 cell CPT inconclusive, TDP1 cell noCPT 18µM (no result: S-ASM inh, IL-1B inflam inh)
O=C(c1cccc(NS(=O)(=O)c2cccc(F)c2)c1)N1CCCC1	none
O=C(NCCN1CCOCC1)c1ccc2ccccc2n1	none
CCc1cc(C(c2ccc(OC)c(OC)c2)N2CCOCC2)c(NC(=O)c2ccccc2)s1 (stereo not drawn)	IL-1B inflam inh -124.4, TGFb SMAD3 inh inconclusive, TDP1 cell CPT inconclusive, TDP1 cell noCPT 20.6µM
Cc1cc(C(=O)c2ccc(C(C)(C)C)cc2)c(NC(=O)CCl)s1	IL-1B inflam inh -51, TGFb SMAD3 inh 16µM, TDP1 cell CPT 5.8µM, TDP1 cell noCPT 4.6µM
CCCCn1c(SCc2nc(N)nc(Nc3ccccc3C)n2)nc2ccccc2c1=O	TDP1 cell CPT inconclusive, TDP1 cell noCPT 18µM
Cc1ccc(CNC(=O)c2c(-c3cccc(Br)c3)noc2C)o1	TDP1 cell CPT inconclusive (no result: S-ASM inh, IL-1B inflam inh)
O=C1C(=O)N(c2ccccn2)C(c2cccc([N+](=O)[O-])c2)/C1=C(/O)c1ccc(Br)cc1 (stereo not drawn)	none
COc1ccc(CN2CCN(C(=O)c3ccco3)CC2)cc1OCc1ccccc1	TDP1 cell CPT inconclusive, TDP1 cell noCPT 15µM
COc1ccc2[nH]c3c(c2c1)CCN1C(=O)N([C@@H](C)C(=O)NCc2ccccc2)C(=O)[C@]31C	TDP1 cell CPT inconclusive, TDP1 cell noCPT inconclusive
CCNC(=O)C1(C)CCCN1C(=O)c1ccc(-c2ccccc2)cc1 (stereo not drawn)	TDP1 cell CPT inconclusive, TDP1 cell noCPT inconclusive (no result: S-ASM inh)
Cc1nnc(N/N=C/c2ccccc2C(F)(F)F)n1N	TGFb SMAD3 inh inconclusive
COc1cc(C(C)=O)ccc1OCC(O)CN(CCO)Cc1ccccc1 (stereo not drawn)	none
FC(F)(F)c1cccc(N2CCN(C(=S)NC3CCCCC3)CC2)c1	TGFb SMAD3 inh inconclusive, TDP1 cell CPT inconclusive, TDP1 cell noCPT 23.1µM
CN(C)C(CNC(=O)CCc1nc2cc(Cl)ccc2n(Cc2ccccc2)c1=O)c1ccccc1 (stereo not drawn)	IL-1B inflam inh -67, TGFb SMAD3 inh inconclusive, TDP1 cell CPT inconclusive, TDP1 cell noCPT 16µM
COCCC1CCCCN1C(=O)c1cc(COc2cccc(C(C)=O)c2)on1 (stereo not drawn)	TGFb SMAD3 inh inconclusive, TDP1 cell CPT 23.1µM, TDP1 cell noCPT 25.9µM
